Results filed as inconclusive are left out. Where a call stands in place of a potency, no number is given. Activity calls are given as the source filed them. Calls follow the shape of the dose curve; as a rule, active = well fitted curve in the direction sought with a large enough effect; inconclusive = small, poorly fitted or top-dose-only effect, or effect the other way, or another doubt; inactive = no such curve, though single readings can be large or run the other way.
Target: Pyruvate kinase PKLR (Homo sapiens) (UniProt P30613)
Assay: Secondary LDH Assay for Activators of Human Reticulocyte Pyruvate Kinase: for Probe SAR
Conditions: purified hPK-R, LDH-coupled NADH fluorescence kinetic; series mostly up to 58.4 µM
Excerpt: NIH Chemical Genomics Center [NCGC] Wael M. Rabeh, Lyudmila Nedyalkova and Hee-Wan Park [Structural Genomics Consortium, 100 College St. Toronto, Ontario, Canada] NCGC Assay Overview: Human pyruvate kinase reticulocyte (hPK-R) enzyme was supplied as a highly purified (>95% pure) preparation from Structural Genomics Consortium in Toronto (Ontario, Canada) and a secondary assay was used to evaluate compounds. This assay couples the formation of pyruvate from hPK-R using lactate dehydrogenase (LDH) and NADH. The depletion of NADH is followed in a fluorescent-based kinetic assay that follows the formation of pyruvate to lactate, as catalyzed LDH. Pyruvate kinase substrates, PEP and ADP, were present in the assay at 0.1 mM and 4 mM respectively. In this kinetic assay initial rates were determined by following the fluorescence of NADH depletion.
NCGC Assay Protocol Summary: Three uL of substrate mix (final concentration, 50 mM Tris-Cl pH 8.0, 200 mM KCl, 15 mM MgCl2, 0.1 mM PEP, 4.0 mM ADP, and 0.2 mM NADH) was dispensed into black-solid 1536 well plates. 23 nL of compounds were delivered by a pin tool and 1 uL of enzyme mix (final concentrations, 10 nM hPK-R and 1 uM of LDH) was added. Plates were immediately placed in ViewLux (Perkin Elmer) and NADH fluorescence was determined at 30 second exposure intervals for between 3 and 6 minutes. Data were normalized to the uninhibited and EC100 activation using known activators such as fructose-bis-phosphate.

Chain of Pyruvate kinase PKLR (Homo sapiens) (P30613 whole entry, looked up): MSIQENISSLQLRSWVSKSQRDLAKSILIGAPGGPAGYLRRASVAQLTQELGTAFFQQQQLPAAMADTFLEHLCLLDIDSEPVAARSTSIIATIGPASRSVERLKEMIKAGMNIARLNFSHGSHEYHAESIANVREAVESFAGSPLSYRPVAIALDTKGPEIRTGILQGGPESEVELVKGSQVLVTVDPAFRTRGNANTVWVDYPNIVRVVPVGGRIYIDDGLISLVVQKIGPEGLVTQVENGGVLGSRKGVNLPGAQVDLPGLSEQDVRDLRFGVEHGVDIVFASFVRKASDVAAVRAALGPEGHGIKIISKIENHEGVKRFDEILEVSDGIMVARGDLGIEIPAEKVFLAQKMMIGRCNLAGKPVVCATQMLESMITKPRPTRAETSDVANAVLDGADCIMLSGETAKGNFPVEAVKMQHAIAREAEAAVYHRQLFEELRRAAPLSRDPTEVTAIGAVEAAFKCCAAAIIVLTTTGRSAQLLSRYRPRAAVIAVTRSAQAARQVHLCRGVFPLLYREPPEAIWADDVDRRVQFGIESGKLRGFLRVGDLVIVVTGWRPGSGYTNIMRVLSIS

Structure (SMILES) | Potency
Cc1ccc(NS(=O)(=O)c2cccc(Cl)c2)cc1C | inactive
Cc1ccc(NS(=O)(=O)c2ccc3c(c2)CCN(C(=O)C(F)(F)F)C3)cc1C | inactive
CCCCN1C(=O)c2ccccc2C1=O | inactive
O=C1c2ccccc2C(=O)N1c1ccc2ncccc2c1 | inactive
O=C1CCc2cc(S(=O)(=O)Nc3ccc4c(c3)OCCO4)ccc2N1 | inactive
O=C1c2ccccc2C(=O)N1c1ccccn1 | inactive
Cc1ccc(NS(=O)(=O)c2cc3c(cc2C)NC(=O)CO3)cc1C | inactive
Cc1ccc(NS(=O)(=O)c2cccc(C(=O)O)c2)cc1C | inactive
O=C1c2ccccc2C(=O)N1c1cccc2ncccc12 | inactive
O=S1(=O)N=C(Oc2ccccc2Cl)c2ccccc21 | inactive
Cc1ccc(NS(=O)(=O)c2ccc3c(ccn3C)c2)cc1C | inactive
Cc1ccc(OC2=NS(=O)(=O)c3ccccc32)cc1 | inactive
Cc1ccc(NS(=O)(=O)c2cc3c(cc2N2CCC2)NC(=O)CC3)cc1C | inactive
COc1ccc(OC2=NS(=O)(=O)c3ccccc32)cc1 | inactive
Cc1ccc(NS(=O)(=O)c2cc3c(cc2-c2ccsc2)NC(=O)CO3)cc1C | inactive
Cc1ccc(-c2nc3cnccn3c2Nc2ccc(C(C)C)cc2)o1 | inactive
COc1cccc(OC2=NS(=O)(=O)c3ccccc32)c1 | inactive
Cc1ccc(NS(=O)(=O)c2cc3c(cc2F)NC(=O)CC3)cc1C | inactive
COc1cccc(Cn2ncc3c4sc(S(C)=O)cc4n(C)c3c2=O)c1 (stereo not given) | inactive
O=S1(=O)N=C(Oc2ccc(Cl)cc2)c2ccccc21 | inactive

Structure (SMILES) | Potency
CC(=O)N1c2ccc(S(=O)(=O)Nc3ccc(C)c(C)c3)cc2CC1C (stereo not given) | inactive
Cc1ccc(NS(=O)(=O)c2cc3c(cc2/C=C/c2ccccc2)NC(=O)CO3)cc1C | inactive
Cc1ccc(NS(=O)(=O)c2cccc(F)c2)cc1C | inactive
CC(=O)N1CCCc2cc(S(=O)(=O)Nc3ccc(C)c(C)c3)ccc21 | inactive
O=C1c2ccccc2C(=O)N1c1cccc2cccnc12 | inactive
Nc1cc(S(=O)(=O)N2CCN(S(=O)(=O)c3ccc4c(c3)OCCO4)CC2)ccn1 | inactive
CC(=O)Nc1ccc(S(=O)(=O)Nc2ccc(C)c(C)c2)cc1 | inactive
Cc1ccc(C)c(OC2=NS(=O)(=O)c3ccccc32)c1 | inactive
Cc1ccc(NS(=O)(=O)c2ccc3c(c2)CCC(=O)N3)cc1 | inactive
O=C1CCc2cc(S(=O)(=O)Nc3cccc4ccccc34)ccc2N1 | inactive
O=C1CCc2cc(S(=O)(=O)Nc3cccc(F)c3)ccc2N1 | inactive
O=C1c2ccccc2C(=O)N1Cc1ccccc1 | inactive
Cc1ccc(NS(=O)(=O)c2ccc(-c3ccccc3)cc2)cc1C | inactive
O=C1c2ccccc2C(=O)N1c1ccc(Cl)cc1 | inactive
Cc1ccc(N(C)S(=O)(=O)c2ccc3c(c2)CCC(=O)N3)cc1C | inactive
O=C1NS(=O)(=O)c2ccccc21 | inactive
Cc1ccc(NS(=O)(=O)c2ccc(N3CCCC3=O)cc2)cc1C | inactive
Cc1ccc(NS(=O)(=O)c2ccc3c(c2)oc(=O)n3C)cc1C | inactive
Cc1ccc(NS(=O)(=O)c2ccc3c(c2)CC(=O)N3)cc1C | inactive
O=C1c2ccccc2C(=O)N1c1ccccc1O | inactive
